According to PubChem BioAssay AID2419 (Southern Research Specialized Biocontainment Screening …, 2010):
Potency and affinity values are given separately. Calls of active or inactive are those of the source. How the calls were made is not given here.

Assay: West Nile virus cytopathic effect inhibition, cell-based (AID 2419)
Settings: West Nile virus-infected cells, hits give high values; at 200 µM unless noted

Max CPE inhibition, inactive:
Cc1ccc2nc(SCC(=O)Nc3ccc4c(c3)CCC4)n(-c3ccccc3)c(=O)c2c1 6.42% [at 25 µM]
COc1ccc(Cn2nc(C)cc2OC(=O)c2c(F)ccc(C)c2F)cc1 14%
O=C(CSc1nc2ccc(F)cc2c(=O)n1-c1ccccc1)Nc1ccc2c(c1)CCC2 3.95%
COc1cccc2c(=O)n(-c3ccccc3)c(SCC(=O)Nc3ccc4c(c3)CCC4)nc12 2.38% [at 12.5 µM]
COc1ccc(Cn2nc(C)cc2OC(=O)c2ccccc2)cc1 1.5%
